Measured values: ChEMBL document CHEMBL3988442, “University of Dundee, Small-Polar-MMV Screening Library” (2021)

biological target: AMP-activated protein kinase, AMPK (Homo sapiens) (UniProt P54646+O43741+P54619+Q9UGJ0+Q9Y478+Q13131+Q9UGI9); assay: AMP-dependent Kinase enzyme assay. An in vitro enzyme assay that detects ADP turnover that is directly proportional to AMPK activity. This uses naive AMPK that is activated during the assay with MK-8722; assay type: functional; set-up: scale not given: direction of the effect not stated beside the values; conditions: 30 µM

SMILES | Percent Effect [%]
N[C@H]1CN(C(=O)c2ccc3[nH]c(CO)nc3c2)C[C@@H]1c1ccccc1 | 3.57
CC1CCCCN1C(=O)Cn1cnc(C#N)n1 (centres undefined) | -5.33
CC(Oc1ccc2c(c1)OCO2)C(=O)N1CCC(N2CCOCC2)CC1 (centres undefined) | -2.63
O=C(c1ccc2[nH]cnc2c1)N1CCC(COc2ccccn2)CC1 | -1.03
N#CC1COCCN1C(=O)c1ccc2cc[nH]c2c1 (centres undefined) | 6.24
CC(C)CCN(C(=O)Nc1cccc(C(=O)N(C)C)c1)C1CC1 | -4.54
CCC(=O)Nc1cccc(OCC(=O)N2CC=CC2C(C)C)c1 (centres undefined) | -4.81
COc1ccc(C)cc1CN(CC(N)=O)C(C)C | 0.855
CCc1nc(N)nc(NCCC(=O)N2CCCC2)c1C | 4.47
O=C1NCCN(C(=O)CCN2CCCO2)C1c1cccc(F)c1 (centres undefined) | -5.73
COCC1(C(=O)N[C@H]2CN(c3ccnc(C)c3)C[C@@H]2C2CC2)CCC1 | -1.57
Cc1cc(N2CCC3(CCCN(CCO)C3=O)C2)nc(C)c1C#N (centres undefined) | 14.2
CCc1cc(N2CCC(NCCc3nc(C)c(C)s3)CC2)nc(C)n1 | 4.15
Cc1cc(C)n(CC2CCN(CC(O)COc3ccccc3)CC2)n1 (centres undefined) | 2.9
CC(C)(O)CCc1cccc(C(=O)NCc2nccs2)c1 | 0.5
Cc1noc(CCCNC(=O)C2CSCN2C(=O)C(C)(C)C)n1 (centres undefined) | -6.28
CCCS(=O)(=O)N1CCCN(CCCOC)CC1 | 11.7
CC(C)CCc1noc(C[S+]([O-])CC(=O)NCc2ccccc2)n1 (centres undefined) | -1.86
Cc1cc(C(=O)N(C)C2CCS(=O)(=O)C2)c2ccc(F)cc2n1 (centres undefined) | -7.82
CCN(CCNS(=O)(=O)N1CCOCC1)C(=O)OC(C)(C)C | 0.848

SMILES | Percent Effect [%]
CC(C)N(Cc1ccccn1)C(=O)CN(C)C(=O)c1cccs1 | 10.8
COCC(C)(O)CNC(=O)c1cc(-c2cc(OC)ccc2OC)nn1C (centres undefined) | 1.19
Cc1cc(C)c2[nH]c(C(=O)NCCN3CCOC3=O)c(C)c2c1 | 16.4
NC(=O)COc1ccc(CN2CCC3(CC2)[C@H](O)C[C@@H]3O)cc1Cl | 8.11
CCC(C(=O)NCc1nc(C)cc(C(F)(F)F)n1)n1cccn1 (centres undefined) | 4.67
CC(C)c1cc(NCc2csc(N(C)C)n2)nc(N)n1 | -10.6
CC(NCC(=O)Nc1ccc(N2CCCCCC2)cc1)c1cccs1 (centres undefined) | 16.8
CC(C)N1CCC(NC(=O)c2cn(-c3ccc(F)cc3)nn2)C1 (centres undefined) | -3.78
CCC(O)Cn1nc(-c2ccc(C(=O)O)cc2)cc1-c1ccc(F)cc1 (centres undefined) | 12
NCC(CO)Cc1ccc(OC(F)(F)F)cc1 (centres undefined) | -4.6
CN(CCCc1cnn(C)c1)Cc1cc2n(n1)CCCN(C)C2 | -6.92
CC(C)CN1C[C@@H](C(=O)O)C[C@@H](C(=O)NCc2ccncc2)C1 | -2.13
O=C(c1ccc(=O)[nH]c1)N1CCC(Oc2cccc(C(F)(F)F)c2)CC1 | -3.39
CCC(C)C(=O)Nc1ccc(CCN2CCOCC2)cc1 (centres undefined) | 11.3
CCC1c2ccccc2CCN1CCCS(C)(=O)=O (centres undefined) | -1.94
CCCn1nnnc1COC(=O)C1COc2ccccc2O1 (centres undefined) | 3
CCC(=O)NCCc1cc2nc(-c3ccncc3)ccn2n1 | 18.1
CN1CCN(C2CCN(Cc3cn4ccccc4n3)CC2)C1=O | 41.9
CN(CC(=O)NCCc1ccccn1)C(=O)c1cccs1 | 4.43
